About 83,000 compounds went through this panel and 20% of them were active in at least one assay; those are over-represented in the sample as a whole.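 Plates (96-well) were seeded with cells, treated with compound at one concentration, and incubated for 48 hours before percent growth was determined.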 Unmarked numbers belong to inactive results. Active and inactive are the calls of the source. The calls were made as follows: active = growth percent below 10; inactive = the rest.
tested on: MDA-MB-231 breast; assay: NCI-60 one-dose screen, 48 h (100 = growth as untreated, 0 = no growth, -100 = all killed); details: 10 µM unless noted

SMILES | growth
COc1cc(-c2nc(-c3nc4cc(C(=O)c5ccccc5)ccc4[nH]3)cc3c2[nH]c2ccccc23)cc(OC)c1OC | 86.4%
COc1cc(C2=NOC(c3cc(OC)c(OC)c(OC)c3)C2)ccc1OCCCCOc1cc2c(cc1OC)C(=O)N1CCC[C@H]1C=N2 (some centres undefined) | 12.3%
O=C(CCCCCCc1nc2ccc(Br)cc2[nH]1)NO | 2.73% (active)
CCCCOc1ncnc2nc[nH]c12 | 115%
CC(C)=CCC[C@H](C)c1ccc(C)c2c1OCN(CCO)C2 | 88.8%
O=C(Nc1cccc(Cl)c1)Nc1cc(C(F)(F)F)ccc1Cl | 25.5%
CCCCC(CCc1ccccn1)C(=O)c1ccccc1 (centres undefined) | 104%
Nc1cccc(S(=O)(=O)c2cccc(N)c2)c1 | 105%
O=C(Nc1ccc2ncnc(Nc3ccc(F)c(Cl)c3)c2c1)c1cccs1 | 43.4%
O=[N+]([O-])c1ccccc1CN1CCCCC1 | 105%
COc1cc2c(cc1OCCCOc1cc3c(cc1OC)C(=O)N1CCC[C@H]1C=N3)C=CC(C)(C)O2 | 88.6%
CCCCCCCCCC1=NC(C)(C)CN1C(C)(C)CO | 88.1%
COCCn1c(Nc2ccc(C(=O)NO)cc2)nc2ccccc21 | 81.5%
O=C(CSc1ccc(Cl)cc1)Nc1ccc(-c2nc3ccccc3s2)c(Cl)c1 | 93.8%
COc1cc(/C=C2\C(=O)Nc3ccc(N(C)C)cc32)cc(OC)c1OC | 24.3%
CC(C)(C)NC(=O)C(OC(=O)C1CCc2cc(F)ccc2O1)c1ccccc1Cl (centres undefined) | 92.4%
CSCCC1NC(=O)C(C(C)=Nc2ccccc2)=C1O (centres undefined) | 109%
CC1(C)C2CCC(O)(C(=O)O)C1C2 (centres undefined) | 98.9%
COc1ccc(CCN2COc3c([C@@H](C)CCC=C(C)C)ccc(C)c3C2)cc1OC | 57%
COc1ccc(C(=O)C(CN(C)C)c2ccccc2)cc1 (centres undefined) | 33.4%

SMILES | growth
Oc1ccc(CCCCCCc2ccc(O)cc2)cc1 | 65.3%
c1ccc(C2=Nc3ccccc3SC2)cc1 | 101%
O=C(O)c1cn(-c2ccccc2)nc1-c1ccc(O)cc1 | 95.7%
COc1cc(/C=C/C(=O)c2c(C)nc3ccccc3c2C)ccc1OCCCOc1cc2c(cc1OC)C(=O)N1CCC[C@H]1C=N2 | -35.6% (active)
COc1ccc(Br)c2ccccc12 | 123%
CC(=O)c1cccc(Nc2ncnc3ccc(NC(=O)c4ccco4)cc23)c1 | 88.4%
CCN(CC)c1ccc(C(=N)c2ccc(N(C)C)cc2)cc1 | 17.8%
CCCCCCCCCCCCCCCCCC1=NC(C)(C)CN1C(C)(C)CO | -71.6% (active)
COC(=O)c1ccc(NC(N)=NCCC(C)(C)c2ccc(C(F)(F)F)cc2)nc1 | 42.7%
CCCCCCCCCCCC1=NC(C)(C)CN1C(C)(C)CO | 57.7%
CO[C@@]12[C@@H]3NC3CN1C1=C(C(=O)C(N)=C(C)C1=O)[C@@H]2COC(N)=O (some centres undefined) | 67.5%
Cc1cc(NC(=O)c2ccc(N)cc2)ccc1N=Nc1ccc2cc(S(=O)(=O)O)cc(S(=O)(=O)O)c2c1 | 109%
CCCCCCCCCCCCCCCC1=NCC[N+]1(CCO)CCO | 36.7%
CC1CN(CCCOC(=O)Nc2ccc(Cl)cc2)CCN1C(C)(C)C (centres undefined) | 102%
O=c1c2sc3ccccc3c2nnn1-c1ccc(F)c(Cl)c1 | 27.5%
Clc1ccccc1Nc1nnc(-c2ccncc2)s1 | 108%
COc1cc2c(cc1I)-c1c(cc(OC)c(OC)c1OC)CC[C@@H]2NC(C)=O | -6.61% (active)
COC(=O)c1cc(Cl)cc([N+](=O)[O-])c1O | 123%
CCN(CC)c1ccc2nc3c4ccccc4c(=O)cc-3n(-c3ccccc3)c2c1 | -24.1% (active)
